Compound activity from PubChem BioAssay.
JMJD2E inh – JMJD2E (human) inhibition | B2RXH2 | JMJD2E catalytic domain, FDH-coupled NADH fluorescence (FDH is formaldehyde dehydrogenase) | Potency, µM (highest dose often 57.1 µM), inactives show top-dose activity change, negative = inhibition, actives largely listed as inhibitors | actives 1.6% (n = 230,000) | AID 2147; active means well fitted inhibition curve with a large enough effect, not every such curve was filed as active; inconclusive means small, poorly fitted or top-dose-only effect, or another doubt; inactive means no such curve, though single readings can be large or run the other way;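 further: 0% = wells with enzyme and -100% = buffer wells without enzyme; nearly all actives have a fitted effect of over 50% in size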
Target sequence (B2RXH2 1-337 limits assumed): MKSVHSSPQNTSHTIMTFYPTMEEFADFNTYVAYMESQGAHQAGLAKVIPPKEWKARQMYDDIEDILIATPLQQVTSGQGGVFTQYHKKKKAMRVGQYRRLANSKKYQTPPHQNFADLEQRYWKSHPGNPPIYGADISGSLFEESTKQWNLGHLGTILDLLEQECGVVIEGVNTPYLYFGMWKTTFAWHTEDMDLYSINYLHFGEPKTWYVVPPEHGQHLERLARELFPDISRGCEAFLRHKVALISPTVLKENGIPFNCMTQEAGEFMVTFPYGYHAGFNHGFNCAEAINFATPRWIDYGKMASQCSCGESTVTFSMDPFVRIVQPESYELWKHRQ
APE1 inh – blocks human APE1 abasic DNA cleavage. P27695. recombinant APE1, TAMRA/BHQ-2 abasic DNA cleavage fluorescence. Potency, µM (doses to about 65.8 µM), inactives show at the highest dose activity change, negative = inhibition, actives largely listed as inhibitors. actives 0.35% (n = 350,000). AID 2517;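 further: plate controls were vehicle for no effect and reference inhibitor for full effect; nearly all actives have a fitted effect of over 55% in size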
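Activity was derived from the fluorescence gain between first and third kinetic reads (60 s intervals, ex 525/em 598 nm) after 50 nM THF-abasic TAMRA/BHQ-2 duplex was added to 0.75 nM APE1 preincubated 15 min with compound.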
KAT2A inh – blocks human GCN5L2 histone acetyltransferase | actives 0.21% (n = 390,000) | GCN5L2 HAT assay, ThioGlo1 CoA-SH fluorescence | Q92830 | AID 504327 | Potency, µM (series often up to 58.9 µM), for inactives: at the top dose activity change, negative = inhibition, hits mostly inhibitors
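Preincubate 20nM GCN5L2 with compound 15 min, RT → add 50uM ThioGlo1 + 75uM H3(1-25) + 70uM acetyl-CoA → read fluorescence 0 and 20 min. Primary qHTS; fluorescent artifacts likely.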
RECQ1 helicase – inhibitors of human RECQ1 DNA helicase; actives 0.54% (n = 240,000); Potency, µM (highest dose often 57.3 µM), for the others: top-dose activity, negative = inhibition, most hits filed as inhibitors; AID 2549; P46063; RECQ1 DNA unwinding, red fluorescence kinetic read;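 further: plate controls were vehicle for no effect and no enzyme for full effect; nearly all actives have a fitted effect of over 30% in size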
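50 nM RECQ1T1 preincubated 15 min with compound in Tris pH 8.0 buffer with MgCl2, DTT, Tween-20 and 2.5 ug/ml poly(dI-dC); started with 200 nM TAMRA/BHQ-2 forked duplex and 2 mM ATP. Unwinding read as fluorescence (525/598 nm), two reads 2 h apart.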
L3MBTL1 block – blocks human L3MBTL1. AlphaScreen L3MBTL1–H3K9me1 peptide binding. actives 0.66% (n = 230,000). Potency, µM (titrated, usually from 57.1 µM), for inactives: top-dose activity, negative = inhibition, usual class: inhibitors. Q9Y468. AID 485360; further: nearly all actives have a fitted effect of over 60% in size
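Read-out is AlphaScreen signal from streptavidin donor and nickel chelate acceptor beads (10 ug/mL final each) bridging L3MBTL1 (50 nM) and biotinylated K9-monomethylated H3(1-15) peptide (75 nM), after 30 min compound exposure at room temperature.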
BLM inh – Bloom syndrome helicase (human) inhibition | recombinant BLM DNA unwinding, fluorescence dequenching | Potency, µM (series often up to 56.1 µM), for inactives: at the highest dose activity change, negative = inhibition, actives largely listed as inhibitors | AID 2528 | actives 0.2% (n = 350,000);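 further: plate controls were vehicle for no effect and no enzyme for full effect; nearly all actives have a fitted effect of over 35% in size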
* marks the source's active call; other numbers are inactive results; i = inactive; ? = inconclusive; / = no result shown; [ ] = dose if it differs, or a comment. Shown is part of a subset that was picked to be rich in hits. Unless noted, the call rests on the fitted dose curve; in most records, active means well fitted curve in the direction sought with a large enough effect; inconclusive means small, poorly fitted or top-dose-only effect, or another doubt; inactive means no such curve, though single readings can be large; an effect the other way counts as inactive or inconclusive. Unless noted, on the % scale 0 is the no-effect control and ±100 the full control effect; potency means the concentration at half of the fitted maximal effect.

SMILES	JMJD2E inh	APE1 inh	KAT2A inh	RECQ1 helicase	L3MBTL1 block	BLM inh
CSc1nsc(/C=C/Nc2ccc(O)cc2C)c1C#N	13µM*	?	-12%	?	-30%	-21%
O=C(O)C(O)c1ccco1 (centres undefined)	9%	2%	-15%	-11%	5µM*	?
Cc1cccc(-n2ncc3c2CCCC3NC(=O)C2CCOCC2)c1C (centres undefined)	/	-1%	-27%	/	/	1%
CCN1C(=O)c2cccc3c(Cl)ccc(c23)C1=O	?	-3%	-7%	i	-3%	3%
O=C1CCCC/C1=N\Nc1ccc(C2CCCCC2)cc1	-6%	21%	-15%	-9%	3%	-12%
CC(C)(C)n1ncc2c(=O)n(Cc3ccc(Cl)cc3F)cnc21	/	-3%	/	/	/	/
Cn1c(=O)c2c(SCC(=O)N3CCN(c4ccccc4)CC3)nc(C3CC3)nc2n(C)c1=O	8%	-3%	-1%	18µM*	5%	-2%
Cc1cc(/C=C2/NC(=O)N(Cc3ccccc3F)C2=O)c(C)n1C(C)C	18µM*	-7%	-7%	-1%	-10%	-5%
C=CCn1cc(CN2CCC(C(=O)Nc3cccc(-c4cccc(Cl)c4)c3)CC2)c(C)n1	/	-28%	-1%	/	/	6%
CC1=C(C#N)C(=O)N(C2CCS(=O)(=O)C2)C(=O)/C1=C\c1ccc(C)o1 (centres undefined)	?	18µM*	?	22µM*	14µM*	?
COc1cccc(/C=N/NC(=O)c2ccc(=O)n(C)c2)c1O	11µM*	-5%	-3%	-3%	-6%	-3%
COc1ccc(/C=N/Nc2ncnc3c2[nH]c2ccc(C)cc23)c(OC)c1OC	?	4%	-11%	i	/	-19%
COc1ccccc1C(=O)Nc1ncc2c(n1)CC(c1ccco1)CC2=O (centres undefined)	-25%	18µM*	-13%	?	?	-20%
Cc1ccc(-n2nc(C(=O)N3CCCCC3C)c(=O)n(C)c2=O)cc1 (centres undefined)	/	/	-5%	/	/	1%
CC/C(=N\NC(=O)C(N)=O)c1ccccc1O	8.9µM*	-5%	0%	-15%	1%	4%
COC(=O)C#CC(=O)OC	/	-1%	-9%	3%	/	3%
N#C/C(=C/c1ccc(N2CCCCC2)o1)C(=O)Nc1ccc2ccccc2c1	25µM*	?	-5%	?	-12%	-12%
C=CCn1c(CNc2ccc(C)cc2)nnc1SCC(=O)N/N=C/c1ccc(O)cc1O	16µM*	-1%	-8%	-2%	-7%	-4%
CCCc1cc(=O)oc2cc(OCC(=O)NCC3CCC(C(=O)O)CC3)ccc12 (centres undefined)	/	61%	?	/	4%	2%
CC(C)C(=O)NC(c1ccc(Cl)cc1Cl)c1ccc2cccnc2c1O (centres undefined)	/	-2%	-15%	/	1%[2.29 µM]	-3%
COCC1=Cc2cc3c(cc2C(C(C(=O)OC)C(=O)OC)N1C(=O)OC)OCO3 (centres undefined)	6%	-1%	/	-3%	/	-1%
CCN(CC)CCN1c2ccccc2Sc2ccccc21	/	-18%	-4%	/	/	-2%
O=C(O)c1cc(N=Nc2ccc(O)c(C(=O)O)c2)ccc1O	/	/	-8%	/	/	-7%
O=c1cc(-c2ccc(O)c(O)c2)oc2cc(O[C@@H]3O[C@H](CO)[C@@H](O)[C@H](O)[C@H]3O)cc(O)c12	/	?	-11%	-18%	4µM*	-3%
NC[C@@H]1O[C@H](C23CC4CC(CC(C4)C2)C3)Cc2c1ccc(O)c2O	22µM*	-6%	-4%	9%	/	2%
CN1CCOc2ccc(S(=O)(=O)N3CCN(S(=O)(=O)c4c(F)cccc4F)CC3)cc21	/	19%	0%	/	9%	/
O=c1c(O[C@@H]2O[C@H](CO)C(O)C2O)c(-c2ccc(O)c(O)c2)oc2cc(O)cc(O)c12 (some centres undefined)	/	-33%	-10%	/	14µM*	/
COC(=O)C/C=C\[C@@H](C)[C@@H]1C=C[C@H](OC(C)=O)[C@H](COC(C)=O)O1	/	25%[12.4 µM]	/	i[11.5 µM]	/	-1%[12.4 µM]
O=C(CCCOc1ccccc1)Nc1ccccc1C(F)(F)F	1%	1%	-12%	-4%	8%	-10%
